Experimental data as given in PubChem BioAssay AID463173 (ICCB-Longwood Screening Facility, Harvard Medical School, 2010).
About 4,300 (8.3%) of roughly 52,000 compounds were called active. No stated cut-off is given here; in the data, active means survival mostly below about 52% (no sharp cut-off); inactive means mostly above about 56%. The sample as a whole holds a higher share of actives than the screen did.

Each compound was assayed on DeltatarO mutant (assay: growth inhibition of S. aureus wild type versus tarO mutant, primary screen, teichoic acid synthesis inhibitors, RN4220, OD600 (AID 463173)). Settings: OD600, 18 h, hits give low values, screened at 18.75 µg/mL (by protocol).
With `CCOC(=O)c1c(-c2ccc(C)cc2)csc1NC(=O)c1nc(SCC)ncc1Cl` the survival was 84% (inactive).
For `Cc1ccc(CCNC(=O)c2ccc3c(c2)N(Cc2cccc(C)c2)C(=O)c2ccccc2S3(=O)=O)cc1`, the survival was 72% (inactive).
`CSc1cccc(NC(=O)Cn2ncn3c(cc4ccccc43)c2=O)c1` was tested, and the survival was 65% (inactive).
In the case of `CCn1cc2nc(SCc3ccccc3)n(Cc3ccc(C)cc3)c(=O)c2n1`, the survival is reported as 93% (inactive).
With `CCC1Oc2ccccc2N(CC(=O)NCc2ccc(C)cc2)C1=O` (configuration not stated) the survival was 78% (inactive).
With `O=C(N/N=C/c1ccccc1)C(O)c1ccccc1` (configuration not stated) the survival was 95% (inactive).
With `Cc1cccc(OCc2nc(CC(=O)Nc3ccc(C)cc3C)cs2)c1` the survival was 79% (inactive).
With `O=C(NCCC1=CCCCC1)C1CC(O)CN1C(=O)Nc1ccccc1` (configuration not stated) the survival was 87% (inactive).
For `COc1ccc(-c2csc3ncnc(Nc4ccc(OC)cc4OC)c23)cc1`, the survival was 64% (inactive).
In the case of `CCOc1ccc(-c2cnc(NCc3cccc(Cl)c3)n2C)cc1`, the survival is reported as 30% (active).
For `Cc1oc2ccc(O)c(CN3CCN(Cc4ccccc4)CC3)c2c1C(=O)Nc1cccc(Cl)c1C`, the survival was 72% (inactive).
In the case of `CCN(CC)c1ccc(NC(=O)CN2C(=O)c3cccnc3Oc3ccccc32)c(C)c1`, the survival is reported as 116% (inactive).
`CCN(CC)S(=O)(=O)c1ccc2c(c1)N(CC(=O)Nc1c(C)cccc1C)C(=O)C1CCCN21` (configuration not stated) was tested, and the survival was 89% (inactive).
In the case of `Cc1ccc2c(c1)cc1c(=O)n(Cc3cccc(Cl)c3)nc(C)n12`, the survival is reported as 89% (inactive).
With `CCOC(=O)CSc1nc2cc(OC)c(OC)cc2c2nc(-c3ccccc3)nn12` the survival was 59% (inactive).
With `Cn1cnc(S(=O)(=O)N2CCC(C(=O)N3CCN(c4cccc(C(F)(F)F)c4)CC3)CC2)c1` the survival was 106% (inactive).
`COC(=O)c1cc2oc(C)cc2n1Cc1ccccc1Cl` was tested, and the survival was -8% (active).
In the case of `COc1ccccc1NC(=O)C1CCN(c2cnccn2)CC1`, the survival is reported as 54% (active).
For `Cc1ccc2oc(=O)n(CCCOc3ccc(Cl)cc3)c2c1`, the survival was -3% (active).
In the case of `COc1ccc(C(=O)CSc2nc(C)cc(C)n2)cc1C`, the survival is reported as 104% (inactive).
`COC(=O)c1sc(-c2ccccc2)cc1NC(=O)Nc1ccccc1Cl` was tested, and the survival was 43% (inactive).
For `CCc1ccc(-n2c(=O)c3c4c(sc3n(Cc3ccc(F)cc3)c2=O)CCCC4)cc1`, the survival was 42% (inactive).
